Records with an inconclusive call do not appear. Active and inactive are the calls of the source. Unless noted, calls come from the whole dose curve.
Experiments:
[1] = Nuclear factor erythroid 2-related factor 2/antioxidant responsive element (Nrf2/ARE) small molecule agonists: qHTS cell viability counter screen in human keratinocytes (AID 1919968; active = well fitted curve in the direction sought with a large enough effect in the repeat runs; an effect the other way counts as inactive or inconclusive; note: nearly all actives have a fitted effect of over 55% in size; note: potency is the fitted concentration of half-maximal effect)
How it was run: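 KeratinoSens cells (HaCaT keratinocytes stably carrying an ARE-luciferase reporter) were seeded at 1,500 cells/well and rested 5 h at 37 C/5% CO2. They were then exposed to compounds in DMSO for 23 h. Viability was read by CellTiter-Fluor fluorescence after 1 h.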

[2] = target: KiSS-1 receptor (Homo sapiens) (UniProt Q969F8); experiment: Human kisspeptin (KISS1R) small molecule agonists, calcium flux assay in KISS1R-HEK293 cells (AID 1920064; active = well fitted curve in the direction sought with a large enough effect in the repeat runs; an effect the other way counts as inactive or inconclusive)
How it was run: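 HEK293 cells stably expressing human KISS1R were plated 18 h at 37 °C, loaded with calcium dye for 1 h at 37 °C, then given compound by pin tool. Fluorescence (Ex/Em 480/540) was read kinetically for 3 min.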

[3] = p53 small molecule agonists, cell-based qHTS assay with human liver microsomes (AID 1963577);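 note: p53 response element beta-lactamase reporter cells with liver microsomes plus NADPH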
How it was run: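 Reporter activation was measured by LiveBLAzer fluorescence intensity in p53RE-bla cells, which had been exposed to compounds for 16 h at 37 C alongside 0.5 mg/mL human liver microsomes and 0.5 mg/mL NADPH (final concentrations).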

[4] = p53 small molecule agonists, cell-based qHTS assay with rat liver microsomes (AID 1963578)
How it was run: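 Compound in DMSO added to p53RE-bla cells 5 h post-plating; rat microsomes/NADPH 0.5 mg/mL final; 16 h, 37 C; LiveBLAzer 2 h RT.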

[5] = p53 small molecule agonists, cell-based qHTS assay with human liver microsomes: qHTS cell viability counter screen (AID 1963579); note: nearly all actives have a fitted effect of over 45% in size
How it was run: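 HLM-supplemented (0.5 mg/mL final) and NADPH-supplemented (0.5 mg/mL final) p53RE-bla cultures, 4,000 cells per well, were dosed with compounds in DMSO for 16 h at 37 C; luminescent ATP detection (CellTiter-Glo, 30 min, room temperature) quantified surviving cells.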

[6] = p53 small molecule agonists, cell-based qHTS assay with rat liver microsomes: qHTS cell viability counter screen (AID 1963580); note: nearly all actives have a fitted effect of over 45% in size
How it was run: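 HCT-116 p53RE-bla, 4,000 cells/well, 5 h pre-incubation; cpd + rat liver microsomes 0.5 mg/mL + NADPH 0.5 mg/mL (final); 16 h, 37 C; CellTiter-Glo, 30 min RT; luminescence.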

[7] = p53 small molecule agonists, cell-based qHTS assay: qHTS cell viability counter screen (AID 1963581); note: nearly all actives have a fitted effect of over 45% in size
How it was run: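 p53RE-bla HCT-116 cells were exposed to compounds for 16 h at 37 C; after the beta-lactamase FRET read in the same wells, CellTiter-Glo was added and luminescence (intracellular ATP) read after 30 min at room temperature.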

[8] = p53 small molecule agonists, cell-based qHTS assay (AID 1963582; active = well fitted activation curve with a large enough effect in the signal ratio in the repeat runs, not every such curve was filed as active; the % refers to the signal ratio)
How it was run: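 p53RE-bla beta-lactamase reporter cells rested 5 h at 37 C/5% CO2, then received compounds in DMSO by pin transfer and were incubated 16 h at 37 C. LiveBLAzer B/G FRET substrate was loaded for 2 h at room temperature before fluorescence reading.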

[9] = target: 5-hydroxytryptamine receptor 2A (Homo sapiens) (UniProt P28223); experiment: 5-hydroxytryptamine receptor 2A (HTR2A) small molecule antagonists, cell-based qHTS assay (AID 1963586); note: nearly all actives have a fitted effect of over 45% in size
How it was run: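 Antagonist-mode intracellular calcium assay: DOI (4 nM) added after 5 min compound pre-incubation at room temperature to dye-loaded HTR2A-CHO cells. Fluorescence followed for 3 min, sampled every second.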

[10] = target: 5-hydroxytryptamine receptor 2A (Homo sapiens) (UniProt P28223); experiment: 5-hydroxytryptamine receptor 2A (HTR2A) small molecule agonists, cell-based qHTS assay (AID 1963587); note: nearly all actives have a fitted effect of over 30% in size
How it was run: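 Kinetic calcium-flux fluorescence (2 min, 1 sec intervals) after compound addition in agonist mode. HTR2A-CHO cells were cultured 18 h, then dye-loaded 1 h at 37 C.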

[11] = target: D(2) dopamine receptor (Homo sapiens) (UniProt P14416); experiment: Dopamine D2 receptor (DRD2) small molecule antagonists, cell-based qHTS assay (AID 1963595; active = well fitted inhibition curve with a large enough effect in the signal ratio in the repeat runs, with a control signal flat; the % refers to the signal ratio)
How it was run: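 Antagonism was scored as restored cAMP in HEK293-DRD2 cells. These cells were stimulated with 200 nM NKH477 and 12 nM quinpirole for 30 min at room temperature, in the presence of 0.1 mM Ro20-1724.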

[12] = G protein-coupled receptor (GPCR) small molecule agonists, calcium flux assay: HEK293 wild type cell line counter screen (AID 1920065)
How it was run: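 Cells were plated and cultured 18 h at 37 C/5% CO2, then loaded with calcium dye for 1 h at 37 C. Compounds in DMSO were pin-transferred in agonist mode, and fluorescence (Ex/Em 480/540) was read kinetically for 3 min at 1 s intervals.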

[13] = target: Muscarinic acetylcholine receptor M1 (Homo sapiens) (UniProt P11229); experiment: Cholinergic receptor muscarinic 1 (CHRM1) small molecule antagonists, cell-based qHTS assay (AID 1963588); note: nearly all actives have a fitted effect of over 40% in size
How it was run: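 CHRM1-CHO calcium-flux assay, antagonist mode. Cells were seeded 18 h, dye-loaded 1 h at 37 C and given compound for 5 min at RT, then acetylcholine was added at 50nM. FDSS fluorescence was read 3 min; 15 concentrations, three runs.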

[14] = target: Muscarinic acetylcholine receptor M1 (Homo sapiens) (UniProt P11229); experiment: Cholinergic receptor muscarinic 1 (CHRM1) small molecule agonists, cell-based qHTS assay (AID 1963589); note: nearly all actives have a fitted effect of over 35% in size
How it was run: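 CHO cells stably expressing human CHRM1, seeded 18 h at 37 C/5% CO2, dye-loaded 1 h at 37 C, then given compound in agonist mode; intracellular calcium fluorescence read kinetically at 1 s intervals. Fifteen concentrations, three independent runs.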

[15] = cAMP Responsive Elements (CRE) small molecule agonists, cell-based qHTS assay (AID 1963590)
How it was run: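 CRE-bla HEK 293T cells in DMEM with 10% dialyzed FBS, NEAA, pyruvate and 25 mM HEPES were plated 18 h at 37 C/5% CO2, then exposed to compounds in DMSO for 3 h before LiveBLAzer B/G FRET substrate addition.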

[16] = cAMP Responsive Elements (CRE) small molecule antagonists, cell-based qHTS assay (AID 1963591; active = well fitted inhibition curve with a large enough effect in the signal ratio in the repeat runs, not every such curve was filed as active; the % refers to the signal ratio)
How it was run: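 CRE-bla HEK293T cells were plated 18 h at 37 °C/5% CO2, pinned with compound in DMSO, then stimulated with NKH477 at 0.25 uM final for 3 h. LiveBLAzer B/G FRET substrate was added and plates incubated 2 h at room temperature.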

[17] = target: D(2) dopamine receptor (Homo sapiens) (UniProt P14416); experiment: Dopamine D2 receptor (DRD2) small molecule agonists, cell-based qHTS assay (AID 1963594); note: nearly all actives have a fitted effect of over 35% in size; note: potency is the fitted concentration of half-maximal effect
How it was run: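 cAMP accumulation in DRD2-HEK293 cells measured by HTRF after 1 h detection; compounds added 10 min before NKH477 (200nM […]) forskolin-analogue stimulation, 30 min at room temperature, with Ro20-1724 present at 0.1 mM final.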

[18] = target: Beta-2 adrenergic receptor (Homo sapiens) (UniProt P07550); experiment: Adrenergic beta2 receptor (ADRB2) small molecule antagonists, cell-based qHTS assay (AID 1963592); note: series mostly up to about 92 µM; nearly all actives have a fitted effect of over 50% in size
How it was run: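 Cells (CHO, stable ADRB2 overexpression) incubated 18-20hr at 37C; compounds added from DMSO; agonist mix (1nM isoproterenol, 100uM IBMX, 25uM Ro-20-1724) added; 0.5hr RT; d2-cAMP and anti-cAMP-cryptate added; 1hr RT; 665/615 nm read.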

[19] = target: Beta-2 adrenergic receptor (Homo sapiens) (UniProt P07550); experiment: Adrenergic beta2 receptor (ADRB2) small molecule agonists, cell-based qHTS assay (AID 1963593);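 note: CHO cells stably overexpressing human ADRB2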
How it was run: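 CHO cells stably over-expressing ADRB2 were plated overnight at 37C, then dosed with compounds plus a stimulation mix containing 100uM IBMX and 25uM Ro-20-1724 for 0.5hr at room temperature. cAMP was measured by HTRF competition, 1hr.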

[20] = target: Gonadotropin-releasing hormone receptor (Homo sapiens) (UniProt P30968); experiment: Human gonadotropin-releasing hormone receptor (GnRHR) small molecule agonists, calcium flux assay in GnRHR-HEK293 cells (AID 1920063); note: nearly all actives have a fitted effect of over 35% in size
How it was run: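 HEK293 cells stably expressing human GnRHR were plated 18 h at 37 °C, loaded with calcium dye 1 h at 37 °C, then given compound in agonist mode; fluorescence (Ex/Em 480/540) read kinetically for 3 min at 1 s intervals.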

Measured: Potency

Sequence of KiSS-1 receptor (Homo sapiens) (Q969F8 whole entry, looked up): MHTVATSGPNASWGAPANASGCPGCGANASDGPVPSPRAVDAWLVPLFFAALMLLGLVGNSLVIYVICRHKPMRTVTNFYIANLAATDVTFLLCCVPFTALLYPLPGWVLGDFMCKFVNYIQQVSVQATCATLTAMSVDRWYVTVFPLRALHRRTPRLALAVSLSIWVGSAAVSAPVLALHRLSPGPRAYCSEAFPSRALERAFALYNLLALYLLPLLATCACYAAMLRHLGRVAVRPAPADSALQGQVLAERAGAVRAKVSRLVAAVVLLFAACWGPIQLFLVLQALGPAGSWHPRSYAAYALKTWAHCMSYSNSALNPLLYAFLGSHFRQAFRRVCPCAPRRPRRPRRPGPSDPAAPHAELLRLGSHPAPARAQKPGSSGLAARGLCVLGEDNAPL
Sequence of Beta-2 adrenergic receptor (Homo sapiens) (P07550 whole entry, looked up): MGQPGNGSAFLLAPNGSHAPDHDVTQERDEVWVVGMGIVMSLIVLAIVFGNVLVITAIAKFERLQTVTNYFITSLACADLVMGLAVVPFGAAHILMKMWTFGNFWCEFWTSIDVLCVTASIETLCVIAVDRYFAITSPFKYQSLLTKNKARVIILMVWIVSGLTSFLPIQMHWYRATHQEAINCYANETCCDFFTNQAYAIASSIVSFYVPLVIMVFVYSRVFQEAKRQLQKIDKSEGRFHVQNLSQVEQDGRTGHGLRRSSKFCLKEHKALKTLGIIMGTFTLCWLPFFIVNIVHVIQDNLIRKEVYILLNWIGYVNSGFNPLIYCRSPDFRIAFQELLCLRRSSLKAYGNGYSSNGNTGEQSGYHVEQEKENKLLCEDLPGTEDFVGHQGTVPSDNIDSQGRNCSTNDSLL
Sequence of D(2) dopamine receptor (Homo sapiens) (P14416 whole entry, looked up): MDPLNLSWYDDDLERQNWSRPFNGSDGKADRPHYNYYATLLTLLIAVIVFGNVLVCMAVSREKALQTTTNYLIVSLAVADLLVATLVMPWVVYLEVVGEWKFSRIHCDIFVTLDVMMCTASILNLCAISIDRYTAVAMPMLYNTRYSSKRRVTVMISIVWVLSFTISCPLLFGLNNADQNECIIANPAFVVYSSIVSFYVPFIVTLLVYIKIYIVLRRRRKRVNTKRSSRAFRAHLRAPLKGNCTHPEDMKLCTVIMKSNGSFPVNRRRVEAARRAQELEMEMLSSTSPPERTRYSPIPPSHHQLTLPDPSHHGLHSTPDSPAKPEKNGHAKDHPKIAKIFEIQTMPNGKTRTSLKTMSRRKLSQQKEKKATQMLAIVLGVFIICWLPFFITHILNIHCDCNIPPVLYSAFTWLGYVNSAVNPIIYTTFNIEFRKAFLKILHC
Sequence of Muscarinic acetylcholine receptor M1 (Homo sapiens) (P11229 whole entry, looked up): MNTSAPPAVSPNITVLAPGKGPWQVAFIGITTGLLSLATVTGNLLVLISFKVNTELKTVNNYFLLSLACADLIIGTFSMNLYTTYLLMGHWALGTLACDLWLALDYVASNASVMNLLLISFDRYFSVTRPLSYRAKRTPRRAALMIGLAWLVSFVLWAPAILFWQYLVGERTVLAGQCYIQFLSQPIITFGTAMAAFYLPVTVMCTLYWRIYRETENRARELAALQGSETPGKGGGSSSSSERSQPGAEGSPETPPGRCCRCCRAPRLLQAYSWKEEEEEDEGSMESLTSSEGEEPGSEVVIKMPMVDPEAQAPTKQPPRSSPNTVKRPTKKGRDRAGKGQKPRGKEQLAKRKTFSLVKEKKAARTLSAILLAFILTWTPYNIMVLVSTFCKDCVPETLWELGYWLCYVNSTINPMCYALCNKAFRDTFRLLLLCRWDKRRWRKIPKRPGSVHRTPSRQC
Sequence of 5-hydroxytryptamine receptor 2A (Homo sapiens) (P28223 whole entry, looked up): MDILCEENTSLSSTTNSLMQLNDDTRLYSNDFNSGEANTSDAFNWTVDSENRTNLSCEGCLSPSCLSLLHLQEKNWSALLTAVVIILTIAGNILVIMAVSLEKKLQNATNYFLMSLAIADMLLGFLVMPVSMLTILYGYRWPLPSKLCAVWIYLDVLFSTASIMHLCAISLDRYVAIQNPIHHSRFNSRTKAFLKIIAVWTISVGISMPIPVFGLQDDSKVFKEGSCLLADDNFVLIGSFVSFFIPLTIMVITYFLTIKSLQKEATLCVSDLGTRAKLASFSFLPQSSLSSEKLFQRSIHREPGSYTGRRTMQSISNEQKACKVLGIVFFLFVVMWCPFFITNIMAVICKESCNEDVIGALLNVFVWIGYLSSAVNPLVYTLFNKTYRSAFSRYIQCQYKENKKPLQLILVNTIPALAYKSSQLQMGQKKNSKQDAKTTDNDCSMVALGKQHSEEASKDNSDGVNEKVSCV
Sequence of Gonadotropin-releasing hormone receptor (Homo sapiens) (P30968 whole entry, looked up): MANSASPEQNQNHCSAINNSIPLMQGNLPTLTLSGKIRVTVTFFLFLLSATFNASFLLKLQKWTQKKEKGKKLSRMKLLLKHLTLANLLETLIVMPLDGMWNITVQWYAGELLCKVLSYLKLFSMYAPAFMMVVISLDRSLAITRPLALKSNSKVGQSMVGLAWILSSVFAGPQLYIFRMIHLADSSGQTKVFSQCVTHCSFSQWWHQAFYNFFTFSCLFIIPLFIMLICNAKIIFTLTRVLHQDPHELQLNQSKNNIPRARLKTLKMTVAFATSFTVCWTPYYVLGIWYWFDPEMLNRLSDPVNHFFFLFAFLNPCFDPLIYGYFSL

COc1ccc2sc(C(=O)Nc3nnn[nH]3)c(OC(C)C)c2c1
active: [1] 27.2 µM
inactive: [2] | [3] | [4] | [5] | [6] | [7] | [8] | [9] | [10] | [11]

c1ccc(CCNc2nc(-c3ccccc3)cs2)cc1
not listed: [3] | [11] | [18] | [19] | [20]
inactive: all other assays above

C=C(C)c1ccccc1
not listed: [3] | [19] | [20]
inactive: all other assays above

Cc1cc(S(=O)(=O)O)ccc1N=Nc1c(O)ccc2ccccc12
active: [1] 43.3 µM
not listed: [2] | [7] | [8] | [17] | [18] | [19] | [20]
inactive: all other assays above

CC(C)Nc1nc(N)nc(Cl)n1
not listed: [4] | [16] | [19] | [20]
inactive: all other assays above

COc1cccc(O)c1O
not listed: [5] | [11] | [16] | [17] | [19] | [20]
inactive: all other assays above

O=C(Nc1cccc2c(=O)cc(-c3nn[nH]n3)oc12)c1ccc(OCCCCc2ccccc2)cc1
not listed: [5] | [6] | [7] | [9] | [15] | [16] | [19] | [20]
inactive: all other assays above

O=C1CCCCO1
not listed: [2] | [19] | [20]
inactive: all other assays above

CCCNC(C)C(=O)Nc1ccccc1C (stereo not given)
active: [17] 14.4 µM
not listed: [2] | [9] | [10] | [13] | [14] | [20]
inactive: all other assays above

Nc1ccc(S(=O)(=O)O)c(N)c1
not listed: [5] | [8] | [15] | [17] | [20]
inactive: all other assays above

O=C(OOC(=O)c1ccccc1)c1ccccc1
not listed: [4] | [12] | [18] | [19] | [20]
inactive: all other assays above

CCCCOC(=O)C(C)O (stereo not given)
not listed: [11] | [13]
inactive: all other assays above

O=c1cc[nH]cc1
not listed: [10] | [14] | [19]
inactive: all other assays above

N#Cc1cscn1
not listed: [14] | [19]
inactive: all other assays above

CCCCOCCOC(=O)COc1ccc(Cl)cc1Cl
not listed: [13] | [15] | [16]
inactive: all other assays above

O=C1[C@H](CC[C@H](O)c2ccc(F)cc2)[C@@H](c2ccc(O)cc2)N1c1ccc(F)cc1
not listed: [19]
inactive: all other assays above

CC[N+](C)(CC)CCOC(=O)C(O)(c1ccccc1)C1CCCCC1 (stereo not given)
not listed: [11] | [15] | [19]
inactive: all other assays above

From PubChem BioAssay (Tox21)
